High-throughput results (PubChem BioAssay)
Pf growth 96h – Primary qHTS for delayed death inhibitors of the malarial parasite plastid, 96 hour incubation. P. falciparum luciferase reporter growth, 96 h. Potency, µM (series often up to 28.7 µM), without a hit: at the top dose activity change, negative = inhibition, actives largely listed as inhibitors. hit rate 6.9% among 320,000; also: % is scaled to controls: 0 for no effect and ±100 for the full control effect
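Two parasite generations (96 h, 37 C, 5% CO2) of compound exposure in infected erythrocytes (0.05% parasitemia, 2% hematocrit). Luciferase-reporter P. falciparum; decreased luminescence indicates inhibited growth, aimed at apicoplast-acting delayed death.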
AMA1-RON2 inh – qHTS for Inhibitors of AMA1-RON; Towards Development of Antimalarial Drug Lead: Primary Screen | hit rate 0.2% among 360,000 | AID 720542, 2013 | Plasmodium falciparum AMA1 (3D7) - RON2 peptide interaction | AlphaScreen AMA1-biotinylated RON2 peptide binding | Potency, µM (titrated, usually from 58.2 µM), for the others: at the top dose activity change, negative = inhibition, actives largely listed as inhibitors;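 also: 0% = vehicle wells and -100% = peptide control; nearly all actives have a fitted effect of over 45% in size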
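AMA1 (3D7) with his tag at 25 nM final met compounds first, then biotinylated RON2 peptide at 25 nM; detection used donor plus acceptor beads, 10 µg/mL apiece, read by AlphaScreen after 30 min at room temperature.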
SARS PLP yeast – qHTS of Yeast-based Assay for SARS-CoV PLP; hit rate 0.19% among 330,000; Potency, µM (titrated, usually from 32.9 µM), for inactives: at the top dose activity, positive = growth rescue, usual class: activators; S. cerevisiae expressing SARS-CoV PLpro, growth rescue; calls by dose curve; also: 0% is about no effect; nearly all actives have a fitted effect of over 55% in size
Pf growth 48h – Primary qHTS for delayed death inhibitors of the malarial parasite plastid, 48 hour incubation; hit rate 5.9% among 310,000; P. falciparum luciferase growth in erythrocytes, 48 h; Potency, µM (doses to about 28.7 µM), inactives show at the top dose activity change, negative = inhibition, most hits filed as inhibitors; AID 504832, 2011; also: % is scaled to controls: 0 for no effect and ±100 for the full control effect
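Growth was read as firefly luciferase luminescence after a 48 h, 37 C, 5% CO2 exposure of compounds to reporter-bearing P. falciparum cultures (0.1% parasitemia, 2% hematocrit final) in Albumax-supplemented RPMI 1640.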
* = called active by the depositor; ? = inconclusive; / = no result given; [ ] = dose if it differs, or a comment. Only some compounds are listed: those with a hit (about 9.4% of all), similar ones and a draw of the others. Unless noted, calls follow the shape of the dose curve; as a rule, active = well fitted curve in the direction sought with a large enough effect; inconclusive = small, poorly fitted or top-dose-only effect, or another doubt; inactive = no such curve, though single readings can be large; an effect the other way counts as inactive or inconclusive. Potency is read from the fitted curve at half-maximal effect.

SMILES	Pf growth 96h	AMA1-RON2 inh	SARS PLP yeast	Pf growth 48h
CCOc1ccc(C(O)(CCC(C)C)C(CN2CCOCC2)c2ccccc2)cc1 (configuration not stated)	12%	-3%	-6%	7.4µM*
CC1CCCCC12NC(=O)N(CC(=O)Nc1ccc(S(=O)(=O)N3CCOCC3)cc1)C2=O (configuration not stated)	/	5%	-3%	6%
OCCC1CN(Cc2ccc(F)cc2Cl)CCN1CCc1ccccc1 (configuration not stated)	?	-2%	?	-27%
Cc1cc(Cl)c(S(=O)(=O)Nc2cccc(O)c2)cc1OCC(N)=O	31%	27%[2.32 µM]	0%	2%
O=C1C=C(NCCN2CCOCC2)C(=O)c2cnccc21	1.7µM*	/	-52%	1.5µM*
CC(=O)Nc1ccc(NC(=O)CSCc2ccccc2Cl)cc1	/	-16%	/	/
CC(=O)Nc1nc2ccccc2n1CCOc1ccccc1Cl	12%	24%	1%	3.7µM*
O=C(N/N=C\c1c[nH]c2ccccc12)c1ccc(O)cc1	6%	2%	-2%	35%
CC(C)(C)C(=O)Nc1ccc(C(=O)N/N=C/c2ccccc2OC(=O)c2ccccc2)cc1	4.1µM*	0%	-8%	?
CCS(=O)(=O)CCSc1nc2ccccc2o1	64%	1%	3%	2%
O=C(NC(=S)N1CCN(c2nc(-c3ccccc3)cs2)CC1)c1cccnc1	?	10%	-27%	10µM*
O=C(CN1C(=O)C(c2ccccc2)Oc2cccnc21)NCc1ccccc1F (configuration not stated)	9.3µM*	-16%	-5%	?
O=C(O)c1ccccc1N/N=C/c1c(Sc2nnnn2-c2ccccc2)nc2ccccn2c1=O	0.59µM*	-5%	0%	?
COc1ccc(C(=O)Nc2cc(OC)cc3cccnc23)cc1	27%	10%	0%	35%
Clc1cccc(-c2nnc(SC/C=C/c3ccccc3)n2Cc2ccco2)c1	?	-2%	-7%	/
COc1cc(OC)cc(C(=O)Nc2ccc(S(=O)(=O)Nc3cnc4ccccc4n3)cc2)c1	/	-2%	/	/
O=c1[nH]c(SCc2ccc(Cl)cc2)nc2ccccc12	13µM*	0%	1%	?
COc1ccccc1-n1c(=O)c(C#N)c(-c2ccc([N+](=O)[O-])cc2)c2cc(C(=O)c3ccccc3O)cnc21	1.9µM*	-11%	0%	2.6µM*
CCCCCCc1cc2cc(C(N)=O)c(=N)oc2cc1O	?	/	-1%	/
CCOC(=O)Cn1c(=O)cc(C)c2ccccc21	27%	0%	2%	0%
CCOC(=O)c1cn(CC)c2cc(N3CCN(C)CC3)c(F)cc2c1=O	?	7%	-2%	12µM*
Cc1ccc(N(C(=O)C(F)(F)F)C(C(=O)NC2CCCCC2)c2cccs2)cc1 (configuration not stated)	?	5%	-2%	?
COc1cc(CN2CCN(Cc3c[nH]c4ccccc34)CC2CCO)cc(OC)c1 (configuration not stated)	10µM*	-7%	13%	-21%
COc1ccc(CC2(CO)CCN(S(=O)(=O)c3cccc4cccnc34)CC2)cc1	12µM*	-5%	9%	-21%
COc1ccc(NC(=O)COc2coc(CN3CCc4ccccc4C3)cc2=O)cc1	13µM*	11%	-2%	-16%
SMILES	Pf growth 96h	AMA1-RON2 inh	SARS PLP yeast	Pf growth 48h
CCC(=O)NC(c1ccc(Cl)cc1Cl)c1ccc2cccnc2c1O (configuration not stated)	139%	8%	1%	2.9µM*
CCCNC(=S)Nc1ccc(Cl)cc1C	?	10%	?	-5%
COc1ccccc1OCCC(=O)OCCN1C(=O)c2ccccc2C1=O	4%[5.75 µM]	9%	10%	/
CSc1nnc(Cn2c(=O)sc3ccccc32)n1CCc1ccccc1	13µM*	-8%	-6%	/
O=C(CCN=C1NS(=O)(=O)c2ccccc21)OCc1ccccc1	-5%	-2%	7%	6%
Cc1ccc(Cl)cc1-c1ccc(C=Nc2ccc(N3CCOCC3)cc2)o1	29%	11µM*	-15%	-1%
CCOC(=O)c1nn(-c2ccc(C)c(C)c2)c(=O)c2c(N)scc12	13µM*	-15%	-2%	8%
